One may read the inhibition as the change of the read-out against control, counted positive when it falls.

Several values for one entry are separate records, joined by “and”; a condition that tells them apart may be missing. Equal entries are not always repeated. About 3,500 (1.2%) of roughly 290,000 compounds were called active. The entries come from a sample that favours actives as a whole. Unmarked numbers belong to inactive results.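 The calls were made as follows: active = inhibition above the campaign mean inhibition over all tested compounds plus 3 SD (cut at about 28% in these data); inactive = the rest.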

In the assay the test system is M18 aspartyl aminopeptidase (Plasmodium falciparum 3D7). The assay can be described thus: PfM18AAP inhibitors, malaria aminopeptidase, primary screen, biochemical, QFRET, recombinant enzyme (AID 1822).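 Also: 0% = plate median of test compound wells and 100% = 2 mM ZnCl2.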 The following applies: H-Glu-NHMec fluorogenic cleavage, at 7.35 µM, hits give high values.
For `COc1cc(/C=N\Nc2ccc([N+](=O)[O-])cn2)ccc1OCC(=O)O`, the inhibition is 43.1% (active). As for `NC(=O)c1c(NC(=O)c2ccccc2)sc2c1CCCC2`, the inhibition is 1.26%. As to `CCCOc1ccc(C2NC(=O)NC(c3ccccc3)=C2C(C)=O)cc1OCC` (configuration not stated), the inhibition was -0.97%. As to `COc1cccc(/C=N/Nc2cc(C)nc(-c3ccccc3O)n2)c1O`, the inhibition was 52.7% (active). Consider `COc1ccccc1CNC(=O)c1ccc(CS(=O)(=O)c2ccccc2)o1`, for which the inhibition was -0.58%. For the compound `CCOC(=O)[C@@H]1[C@H]2COc3cc(OC)ccc3[C@@H]2N2C(=O)N(c3cccc(C)c3)C(=O)[C@@]12C`, the inhibition was -13.2%. `COc1ccc(N/C=C(\C2OC(=O)c3ccccc32)[N+](=O)[O-])cc1` (configuration not stated): the inhibition was 38.8% (active). The value for `Cc1ccc(CNC(=O)C(=O)c2cn(CC(=O)N3CCCC3)c3ccccc23)cc1` was 2.97%. The value for `COc1ccccc1N1CCN(/N=C/c2ccc(O)cc2O)CC1` was 9.99%; that for `O=C(O)c1cccc(NC(=S)N/N=C/c2c[nH]c3ccccc23)c1` was 38.5% (active). Turning to `O=C(N/N=C/c1ccc(O)c(O)c1)C1c2ccccc2Oc2ccccc21`, the inhibition was 66.5% (active). The value for `C=CCNC(=O)c1ccccc1SCc1c(C)noc1C` was -1.38%; that for `Cc1cc(NC(=O)CSc2nnc(Nc3ccccc3F)s2)no1` was -12.2%. Take `CC(C)c1ccc(S(=O)(=O)NC2CCCC2)cc1`: the inhibition was -8.03%. `O=S1(=O)CCOC[C@H](CC2CCCCC2)N1Cc1ccc(F)cc1`: the inhibition was -13.1%.

On to `O=C(CCc1ccccc1)Nc1ncc([N+](=O)[O-])s1`, for which the inhibition was 4.6%. Take `CCC(=O)NC(Nc1cc(C)ccn1)(C(F)(F)F)C(F)(F)F`: the inhibition is -6.4%.

Take `O=C(c1cccs1)N(Cc1cc2ccccc2[nH]c1=O)CC1CCCO1` (configuration not stated): the inhibition was 2.59%. The value for `O=C(NNC(=O)c1ccco1)Nc1ccccc1` was 48.6% (active); that for `CC(=O)c1ccc(N2CCN(C(=O)C3CCN(S(=O)(=O)c4ccc5c(c4)CC(C)N5C(=O)C4CC4)CC3)CC2)cc1` (configuration not stated) was -0.32%; that for `COc1cccc(C(=O)NNS(=O)(=O)c2ccc(F)cc2)c1` was 10.3%. The value for `Oc1ccc(-c2onc3ccc(Cl)cc23)cc1` was 1.68%; that for `CC1=NN(c2ccc(Cl)c(C(=O)O)c2)C(=O)/C1=C/c1ccc(-c2ccccc2[N+](=O)[O-])o1` was 3.82%. The value for `Cc1c(Cl)cccc1NC(=O)[C@@]1(CC(=O)O)CC(/C=C/c2ccccc2)=NO1` was -3.65%.

Take `O=C(/C=C/Nc1ccccc1OC(F)(F)F)C(F)(F)F`: the inhibition is -3.52%. Consider `Cc1csc(=NC(=O)c2ccccc2)n1CCO`, for which the inhibition is 4.05%. The value for `CC(C)(C)c1ccc(CN2C(=O)c3ccccc3S2(=O)=O)cc1` was 7.13%; that for `Cc1ccc(S(=O)(=O)CC(=O)NC(C)c2ccccc2)cc1` (configuration not stated) was -6.39%. Take `Cc1cc(N2CCOCC2)nc(-c2ccc(Br)cc2)n1`: the inhibition is -2.46%. The value for `Cc1ccc(NC2CCCN(C(=O)CCC3(C)CC3)C2)cc1C` (configuration not stated) was 12.1%; that for `O=C(CSc1ncn[nH]1)Nc1nc(-c2cccc([N+](=O)[O-])c2)cs1` was 41.6% (active). As to `Cc1nn(C(C)(C)C)c(OC(=O)CC(C)C)c1S(=O)(=O)c1ccccc1`, the inhibition was 3.62%. On to `CCOc1ccc2nc(NC(=O)c3cc([N+](=O)[O-])ccc3N3CCOCC3)sc2c1`, for which the inhibition was -2.3%. The value for `CCCc1nc2ccccc2c(=O)n1/N=C/c1ccc(O)c(O)c1` was 53.2% (active); that for `Cc1nc2sc(C(c3ccco3)N3CCC4(CC3)OCCO4)c(O)n2n1` (configuration not stated) was 0.84%. The value for `O=C(CN1C(=O)NC2(CCCCC2)C1=O)NCCc1c[nH]c2ccccc12` was 0.15%; that for `CCOc1ccc(OCC)c(NC(=O)CCS(=O)(=O)c2ccc(C)cc2)c1` was -4.08%.

`O=C(O)C1CCC(CNS(=O)(=O)c2ccc(Br)cc2)CC1` (configuration not stated): the inhibition is -15.2%. The value for `Cc1ccc(Cn2c(SCC(=O)N/N=C/c3ccccc3OCC(=O)O)nc3ccccc32)cc1` was 5.43%; that for `CCCc1nc2ccccc2c(=O)n1NC(=O)c1c(O)c2ccccc2[nH]c1=O` was -1.38%. As for `O=C1C(=O)N(CCCO)C(c2ccccc2)/C1=C(\O)c1ccc(Br)cc1` (configuration not stated), the inhibition is -0.04%.

Turning to `OCCN1CCN(c2nnc(-c3ccccc3)c3ccccc23)CC1`, the inhibition was 4.34%. The value for `COc1ccc(CC(=O)Nc2nc(-c3ccc(F)c(F)c3)cs2)cc1OC` was 0.44%; that for `Cc1ccc(C)c(N2CCN(C(=O)CCCCCn3c(=S)[nH]c4ccc(N5CCOCC5)cc4c3=O)CC2)c1` was 5.1%. For the compound `COc1ccccc1Cc1nc(-c2ccc(C)cc2)no1`, the inhibition is 0.56%.

On to `COc1c(O)ccc2c1CN1CCc3cc4c(cc3C1C2)OCO4` (configuration not stated), for which the inhibition was 42.2% (active). As for `O=C(NC(=S)N1CCCCC1c1cccnc1)c1ccccc1` (configuration not stated), the inhibition is 4.53%. Turning to `COc1cc(C2C(C(=O)c3ccco3)=C(O)C(=O)N2c2cc(C)on2)ccc1OCc1ccccc1` (configuration not stated), the inhibition was 1.75%. The value for `COc1ccc(-c2csc(Cc3nc(O)cs3)n2)cc1` was 8.2%. On to `Cc1nnc(SCC(=O)NC2CCCC2)s1`, for which the inhibition is 5.86%. Turning to `O=C(OCC1O[C@@H](OC(=O)c2cc(O)c(O)c(O)c2)[C@@H](OC(=O)c2cc(O)c(O)c(O)c2)[C@@H](OC(=O)c2cc(O)c(O)c(O)c2)[C@@H]1OC(=O)c1cc(O)c(O)c(O)c1)c1cc(O)c(O)c(O)c1` (some centres not stated), the inhibition is 41.3% (active).

Consider `O=c1nc(N/N=C/c2ccco2)cn[nH]1`, for which the inhibition was 52.8% (active). The value for `CNc1nnc(-c2ccco2)s1` was -6.9%. The value for `COc1cc(CN2CCN(Cc3ccc(C)cc3)CC2)c([N+](=O)[O-])cc1OC` was 29.9% (active); that for `CCOc1cc(C(=O)O)ccc1OCCOc1ccccc1` was 9.32%; that for `CCCCNc1ccc(C(=O)Nc2cccc(C)n2)cc1[N+](=O)[O-]` was -6.29%. In the case of `Cc1nc(Cl)cc(N/N=C/c2ccccc2)n1`, the inhibition was 1.31%.

`Cc1c(CC(=O)N2CCN(C(=O)C3COc4ccccc4O3)CC2)c(=O)oc2c(O)c(O)ccc12` (configuration not stated): the inhibition was 56.5% (active). The value for `Cc1cc(NS(=O)(=O)c2ccc(NC(=O)C(C)Oc3cccc(C)c3C)cc2)nc(C)n1` (configuration not stated) was 1.85%; that for `Oc1ccc(Br)cc1C=Nc1ccc2[nH]ncc2c1` was 4.29%. With `O=C(Nn1c(-c2ccccc2)nc2ccccc2c1=O)c1ccc([N+](=O)[O-])cc1`, the inhibition is -0.32%. In the case of `Cc1nnc(N/N=C/c2cccs2)[nH]c1=O`, the inhibition is 0.78%. The value for `COc1ccccc1NC(=O)CCC(=O)N1CC(C)Oc2ccc(C)cc21` (configuration not stated) was -4.62%. In the case of `CCOc1ccc(C(=O)CCN2CCOCC2)cc1`, the inhibition is -12.6%.

For the compound `Cc1nc(N=C(N)N)nc2c(C)cccc12`, the inhibition was 3.01%.

As for `COc1ccc(/C=N/S(=O)(=O)c2ccccc2)cc1OC`, the inhibition was -9.39%. The value for `COc1cccc(NC(=S)NCCCN2CCOCC2)c1` was -6.09%; that for `COC(=O)/C=C\C(=O)Nc1cccc([N+](=O)[O-])c1` was -7.77%; that for `Cc1cccc(NC(=O)N2CCCCCC2)c1C` was -13.5%. The value for `NS(=O)(=O)c1ccc(NC(=S)N2CCCC2)cc1` was 0.47%; that for `S=C(c1ccccc1)N1CCCC1` was -1.81%. The value for `O=C(CSc1ncn[nH]1)Nc1ccnc2ccccc12` was 71.8% (active). As for `CCOC(=O)N1CCN(S(=O)(=O)c2ccc(Br)cc2)CC1`, the inhibition was -5.88%. For the compound `O=c1c2ccccc2nc(N/N=C/c2ccccc2)n1O`, the inhibition was 3.06%. For `Cc1cc2nc3c(=O)n(Cc4ccccc4)c(=O)[nH]c3nc2cc1N`, the inhibition was 33.3% (active).

For `COc1cccc(OCc2nnc3n2N=C(c2ccccc2)C(CC(=O)O)S3)c1` (configuration not stated), the inhibition is 3.81%. Regarding `COc1ccc(OC)c(C(O)c2nc3ccccc3n2C)c1` (configuration not stated), the inhibition is 2.35%.

On to `CC1CCC(NS(=O)(=O)c2ccc3c(c2)n(C)c(=O)c(=O)n3C)CC1` (configuration not stated), for which the inhibition was -14%. The value for `Brc1ccccc1/C=N/Nc1nc2ccccc2o1` was -0.38%.

Consider `O=C(CN1C(=O)COc2ccc(Cl)cc21)Nc1ccc(N2CCOCC2)cc1`, for which the inhibition was -12.7%.

For `Fc1ccccc1COc1cccc2cccnc12`, the inhibition is -17.2%.

As to `COc1cc(/C=N/Nc2nn3cnnc3c3ccccc23)cc(OC)c1OC`, the inhibition was 43.6% (active). On to `O=C(NCCS(=O)(=O)N1CCN(c2ccccc2F)CC1)c1ccc(Br)o1`, for which the inhibition is 0.95%. The value for `Nn1cnnc1N/N=C/c1cc([N+](=O)[O-])c(Cl)cc1Cl` was 30% (active); that for `CCN(C(=O)CSc1ncn[nH]1)c1cccc2ccccc12` was 19%.

For `COc1ccc(CCNC(=O)CCNS(=O)(=O)c2cc(Br)cnc2N)cc1OC`, the inhibition is -9.76%. The value for `CCn1nc(C)c(CNC(=O)C2CCC(=O)N(Cc3cccc(F)c3)C2)c1C` (configuration not stated) was -1.99%; that for `Fc1cc(F)c2nc(Nc3nc4c(F)cccc4s3)sc2c1` was -6.75%. On to `COc1cc(/C=N/NC(=S)Nc2cccnc2)cc(OC)c1O`, for which the inhibition is 44.8% (active). The value for `COCCNC(=O)C1CCN(C(=O)C2CC(=O)N(c3ccc(C)cc3)C2)CC1` (configuration not stated) was -4.37%.

As for `NC(=O)C1CCCN(CC(=O)N2CCN(c3ccccc3)CC2)C1` (configuration not stated), the inhibition is 0.08%. On to `C=CCc1cccc(/C=N/NC(=O)COc2ccc(-n3cnnn3)cc2)c1O`, for which the inhibition was 11.8%. With `CC(=O)c1ccc(NC(=O)c2ccc(-n3cncn3)c([N+](=O)[O-])c2)cc1`, the inhibition is -11.7%.

With `Cc1nc(N2CCOCC2)c2c(C)c(C(=O)Nc3ccc(C(F)(F)F)cc3)sc2n1`, the inhibition was -14.6%. The value for `Oc1ccc(Br)cc1/C=N/Nc1ccccn1` was 15.5%. As to `Cc1c(C)c(C)c2[nH]c(=S)[nH]c2c1C`, the inhibition was -2.04%.

On to `O=C(Cn1c[n+](CC(=O)c2ccc([N+](=O)[O-])cc2)cn1)c1ccc([N+](=O)[O-])cc1`, for which the inhibition is 50.9% (active) and 63.7% (active).

These data come from PubChem BioAssay AID1822 (The Scripps Research Institute Molecular Screening Center, 2009).
